Test results: PubChem BioAssay AID1159580 (chemical genetic matrix, 2015)
Screen size: about 5,500 compounds; about 2,000 (36%) were called active. About 18% were inconclusive and are not listed. No stated cut-off is given here; in the data, active means normalized growth mostly below about 0.91 (no sharp cut-off); inconclusive means no clear call, values can overlap the other calls; inactive means mostly above about 0.92. Some of the results follow.

Experiment: chemical genetic growth profiling, strain panel (AID 1159580);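 further: tested at 20 µM; growth read once vehicle control cultures reached saturation at 30 °C; 1 = growth at the plate median or of vehicle wells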
Conditions: growth OD

Measured: normalized growth

C[C@H]1[C@H](C)CC[C@]2(C(=O)O)CC[C@]3(C)C(=CCC4[C@@]5(C)C[C@@H](O)[C@H](O)[C@@](C)(CO)C5[C@H](O)C[C@]43C)[C@H]12 (stereo partly drawn)
inactive: S. cerevisiae deletion strains, locus YJR066W, strain TOR1, stronger effect = lower value 0.909 | S. cerevisiae deletion strains, locus YKL160W, strain elf1, stronger effect = lower value 0.958 | S. cerevisiae deletion strains, locus YKR026C, strain gcn3, stronger effect = lower value 0.962 | S. cerevisiae deletion strains, locus YKR091W, strain srl3, stronger effect = lower value 0.965 | S. cerevisiae deletion strains, locus YLL001W, strain dnm1, stronger effect = lower value 0.964 | S. cerevisiae deletion strains, locus YLL026W, stronger effect = lower value 0.97 | S. cerevisiae deletion strains, locus YLL041C, strain sdh2, stronger effect = lower value 0.966 | S. cerevisiae deletion strains, locus YLR027C, strain aat2, stronger effect = lower value 0.96 | S. cerevisiae deletion strains, locus YLR039C, strain RIC1, stronger effect = lower value 0.799 | S. cerevisiae deletion strains, locus YLR058C, strain SHM2, stronger effect = lower value 0.993 | S. cerevisiae deletion strains, locus YLR102C, strain apc9, stronger effect = lower value 0.976 | S. cerevisiae deletion strains, locus YLR221C, strain rsa3, stronger effect = lower value 0.922 | S. cerevisiae deletion strains, locus YLR258W, strain gsy2, stronger effect = lower value 0.968 | S. cerevisiae deletion strains, locus YLR262C, strain YPT6 (second series), stronger effect = lower value 0.919 | S. cerevisiae deletion strains, locus YLR262C, strain YPT6, stronger effect = lower value 0.872 | S. cerevisiae deletion strains, locus YLR268W, strain sec22, stronger effect = lower value 0.932 | S. cerevisiae deletion strains, locus YLR320W, strain mms22, stronger effect = lower value 0.928 | S. cerevisiae deletion strains, locus YLR330W, strain CHS5, stronger effect = lower value 0.958 | S. cerevisiae deletion strains, locus YLR342W, strain FKS1 (second series), stronger effect = lower value 0.915 | S. cerevisiae deletion strains, locus YLR342W, strain FKS1, stronger effect = lower value 0.982 | S. cerevisiae deletion strains, locus YLR357W, strain rsc2, stronger effect = lower value 0.921 | S. cerevisiae deletion strains, locus YLR370C, strain arc18, stronger effect = lower value 0.967 | S. cerevisiae deletion strains, locus YLR371W, strain rom2, stronger effect = lower value 0.921 | S. cerevisiae deletion strains, locus YLR384C, strain iki3, stronger effect = lower value 0.964 | S. cerevisiae deletion strains, locus YLR418C, strain cdc73, stronger effect = lower value 0.901 | S. cerevisiae deletion strains, locus YML016C, strain PPZ1, stronger effect = lower value 0.99 | S. cerevisiae deletion strains, locus YML032C, strain rad52, stronger effect = lower value 0.959 | S. cerevisiae deletion strains, locus YML120C, strain ndi1, stronger effect = lower value 0.951 | S. cerevisiae deletion strains, locus YML124C, strain tub3, stronger effect = lower value 0.963 | S. cerevisiae deletion strains, locus YMR058W, strain fet3, stronger effect = lower value 0.972 | S. cerevisiae deletion strains, locus YMR078C, strain ctf18, stronger effect = lower value 0.979 | S. cerevisiae deletion strains, locus YMR125W, strain sto1, stronger effect = lower value 0.966 | S. cerevisiae deletion strains, locus YMR129W, stronger effect = lower value 0.962 | S. cerevisiae deletion strains, locus YMR205C, strain PFK2, stronger effect = lower value 0.909 | S. cerevisiae deletion strains, locus YMR223W, strain ubp8, stronger effect = lower value 0.905 | S. cerevisiae deletion strains, locus YMR231W, strain pep5, stronger effect = lower value 0.978 | S. cerevisiae deletion strains, locus YMR307W, strain GAS1, stronger effect = lower value 0.6 | S. cerevisiae deletion strains, locus YNL067W, strain RPL9B, stronger effect = lower value 0.942 | S. cerevisiae deletion strains, locus YNL071W, strain lat1, stronger effect = lower value 0.973 | S. cerevisiae deletion strains, locus YNL183C, strain NPR1, stronger effect = lower value 0.905 | S. cerevisiae deletion strains, locus YNL209W, strain ssb2, stronger effect = lower value 0.961 | S. cerevisiae deletion strains, locus YNL233W, strain BNI4, stronger effect = lower value 0.927 | S. cerevisiae deletion strains, locus YNL248C, strain rpa49, stronger effect = lower value 0.964 | S. cerevisiae deletion strains, locus YNL250W, strain rad50, stronger effect = lower value 0.98 | S. cerevisiae deletion strains, locus YNL307C, strain MCK1, stronger effect = lower value 0.994 | S. cerevisiae deletion strains, locus YNL322C, strain KRE1 (second series), stronger effect = lower value 0.98 | S. cerevisiae deletion strains, locus YNL322C, strain KRE1, stronger effect = lower value 0.984 | S. cerevisiae deletion strains, locus YNR049C, strain mso1, stronger effect = lower value 0.987 | S. cerevisiae deletion strains, locus YOL006C, strain TOP1, stronger effect = lower value 0.915 | S. cerevisiae deletion strains, locus YOL012C, strain htz1 0.605 | S. cerevisiae deletion strains, locus YOL147C, strain pex11, stronger effect = lower value 0.985 | S. cerevisiae deletion strains, locus YOR001W, strain rrp6, stronger effect = lower value 0.907 | S. cerevisiae deletion strains, locus YOR061W, strain CKA2, stronger effect = lower value 0.994 | S. cerevisiae deletion strains, locus YOR069W, strain VPS5, stronger effect = lower value 0.998 | S. cerevisiae deletion strains, locus YOR070C, strain gyp1, stronger effect = lower value 0.966 | S. cerevisiae deletion strains, locus YOR080W, strain dia2, stronger effect = lower value 0.967 | S. cerevisiae deletion strains, locus YOR083W, strain WHI5, stronger effect = lower value 0.954 | S. cerevisiae deletion strains, locus YOR106W, strain vam3, stronger effect = lower value 0.972 | S. cerevisiae deletion strains, locus YOR136W, strain idh2, stronger effect = lower value 0.931 | S. cerevisiae deletion strains, locus YOR144C, strain elg1, stronger effect = lower value 0.958 | S. cerevisiae deletion strains, locus YOR184W, strain ser1, stronger effect = lower value 0.946 | S. cerevisiae deletion strains, locus YOR231W, strain MKK1, stronger effect = lower value 0.982 | S. cerevisiae deletion strains, locus YOR265W, strain rbl2, stronger effect = lower value 0.98 | S. cerevisiae deletion strains, locus YOR270C, strain vph1, stronger effect = lower value 0.851 | S. cerevisiae deletion strains, locus YOR290C, strain snf2, stronger effect = lower value 0.971 | S. cerevisiae deletion strains, locus YOR316C, strain cot1, stronger effect = lower value 0.962 | S. cerevisiae deletion strains, locus YPL051W, strain arl3, stronger effect = lower value 0.959 | S. cerevisiae deletion strains, locus YPL055C, strain LGE1, stronger effect = lower value 0.938 | S. cerevisiae deletion strains, locus YPL078C, strain atp4, stronger effect = lower value 0.984 | S. cerevisiae deletion strains, locus YPL106C, strain sse1, stronger effect = lower value 0.895 | S. cerevisiae deletion strains, locus YPL240C, strain hsp82, stronger effect = lower value 0.953 | S. cerevisiae deletion strains, locus YPL241C, strain CIN2, stronger effect = lower value 1 | S. cerevisiae deletion strains, locus YPL256C, strain CLN2, stronger effect = lower value 0.958 | S. cerevisiae deletion strains, locus YPR119W, strain clb2, stronger effect = lower value 0.978 | S. cerevisiae deletion strains, locus YPR141C, strain kar3, stronger effect = lower value 0.974 | S. cerevisiae deletion strains, locus YPR163C, strain tif3, stronger effect = lower value 0.969 | S. cerevisiae deletion strains, locus YPR167C, strain met16, stronger effect = lower value 0.974 | S. cerevisiae deletion strains, strain wtn01, stronger effect = lower value 0.94 | S. cerevisiae strains, strain wild type, stronger effect = lower value 0.961
active: S. cerevisiae deletion strains, locus YKL009W, strain mrt4, stronger effect = lower value 1.55 [resistant] | S. cerevisiae deletion strains, locus YKL068W, stronger effect = lower value 1.23 [resistant] | S. cerevisiae deletion strains, locus YKL085W, strain MDH1 (second series), stronger effect = lower value 1.3 [resistant] | S. cerevisiae deletion strains, locus YKL085W, strain MDH1, stronger effect = lower value 1.3 [resistant] | S. cerevisiae deletion strains, locus YKR001C, strain vps1, stronger effect = lower value 0.855 | S. cerevisiae deletion strains, locus YLR113W, strain HOG1, stronger effect = lower value 0.673 | S. cerevisiae deletion strains, locus YNL271C, strain bni1, stronger effect = lower value 0.907 | S. cerevisiae deletion strains, locus YNL298W, strain CLA4, stronger effect = lower value 0.869 | S. cerevisiae deletion strains, locus YNR052C, strain pop2, stronger effect = lower value 0.914
